Measurements reported in PubChem BioAssay (EPA / NIEHS).
Results filed as inconclusive are left out. Activity calls are given as the source filed them. The calls were made as follows: active = hit-call score of the fitted dose curve at least 0.9, where 1 is the maximum; inconclusive = response in the unintended direction; inactive = score below 0.9.

Tests used:
[1] = target: rat Adrenergic Receptor, Alpha 2 (Adra2), Non-selective Binding, Adra2a (gene 25083) (UniProt P22909); test: NVS_GPCR_rAdra2_NonSelective: NovaScreen (NVS) G Protein-Coupled Receptor Assay for rat Adrenergic Receptor, Alpha 2 (Adra2), Non-selective Binding (AID 2283299)
Chain of rat Adrenergic Receptor, Alpha 2 (Adra2), Non-selective Binding, Adra2a (gene 25083) (P22909 whole entry, looked up): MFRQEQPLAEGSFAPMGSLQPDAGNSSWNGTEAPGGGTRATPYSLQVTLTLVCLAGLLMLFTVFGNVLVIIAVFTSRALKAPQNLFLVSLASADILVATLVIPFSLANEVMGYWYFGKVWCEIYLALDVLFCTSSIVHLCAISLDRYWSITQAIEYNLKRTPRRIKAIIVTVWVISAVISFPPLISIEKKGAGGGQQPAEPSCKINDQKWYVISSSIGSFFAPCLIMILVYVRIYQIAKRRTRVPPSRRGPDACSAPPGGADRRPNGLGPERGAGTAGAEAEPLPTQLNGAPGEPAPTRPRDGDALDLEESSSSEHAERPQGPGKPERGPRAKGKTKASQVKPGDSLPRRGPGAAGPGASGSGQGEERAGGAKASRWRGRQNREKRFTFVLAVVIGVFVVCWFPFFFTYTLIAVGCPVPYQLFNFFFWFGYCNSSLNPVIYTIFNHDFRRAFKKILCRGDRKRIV
Summary of the method: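 Filter-based scintillation counting of radioligand binding to rat cortical membrane receptors, measured 1.25 hours post-dosing; loss of signal versus DMSO indicates displacement. Initial single-concentration duplicate at 25 uM, then concentration series.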

[2] = target: rat Oxytocin Receptor (OXT), Oxtr (gene 25342) (UniProt P70536); test: NVS_GPCR_rOXT: NovaScreen (NVS) G Protein-Coupled Receptor Assay for rat Oxytocin Receptor (OXT) (AID 2283330)
Chain of rat Oxytocin Receptor (OXT), Oxtr (gene 25342) (P70536 whole entry, looked up): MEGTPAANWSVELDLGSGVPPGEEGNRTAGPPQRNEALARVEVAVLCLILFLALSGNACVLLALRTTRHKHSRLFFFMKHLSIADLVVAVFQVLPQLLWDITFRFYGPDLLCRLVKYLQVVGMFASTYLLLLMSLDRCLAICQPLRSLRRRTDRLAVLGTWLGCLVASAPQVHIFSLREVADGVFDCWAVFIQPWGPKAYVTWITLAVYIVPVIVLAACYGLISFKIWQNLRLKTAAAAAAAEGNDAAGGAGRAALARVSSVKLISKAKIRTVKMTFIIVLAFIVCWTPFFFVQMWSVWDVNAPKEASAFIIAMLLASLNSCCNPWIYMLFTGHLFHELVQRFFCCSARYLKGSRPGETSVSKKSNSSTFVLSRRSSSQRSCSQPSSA
Summary of the method: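 Binding to rat uterine membrane receptor was followed by scintillation counting of filter-trapped radioligand after 1 h. A 25 uM duplicate single-point screen preceded concentration series with a top of 50 uM. Signal loss was analysed relative to DMSO.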

[3] = target: rat Neurotensin Receptor (NTS), Ntsr1 (gene 366274) (UniProt P20789); test: NVS_GPCR_rNTS: NovaScreen (NVS) G Protein-Coupled Receptor Assay for rat Neurotensin Receptor (NTS) (AID 2283308)
Chain of rat Neurotensin Receptor (NTS), Ntsr1 (gene 366274) (P20789 whole entry, looked up): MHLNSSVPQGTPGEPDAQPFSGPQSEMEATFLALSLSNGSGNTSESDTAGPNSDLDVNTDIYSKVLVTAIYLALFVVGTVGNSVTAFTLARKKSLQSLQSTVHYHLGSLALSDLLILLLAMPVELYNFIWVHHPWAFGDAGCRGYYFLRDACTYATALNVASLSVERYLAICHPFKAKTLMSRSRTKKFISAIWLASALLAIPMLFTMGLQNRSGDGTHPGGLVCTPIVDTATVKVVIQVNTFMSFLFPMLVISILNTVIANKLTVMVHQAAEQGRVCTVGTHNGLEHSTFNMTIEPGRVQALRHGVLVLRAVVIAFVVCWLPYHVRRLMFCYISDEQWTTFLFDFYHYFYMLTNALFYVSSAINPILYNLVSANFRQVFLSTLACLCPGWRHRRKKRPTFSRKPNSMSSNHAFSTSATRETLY
Summary of the method: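 Single-point duplicates at 25 uM, then concentration series to 50 uM max for hits, measured radioligand displacement on rat forebrain membrane preparations. Bound label counted by filtration scintillation at 1 h; signal loss relative to DMSO fitted.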

[4] = target: Sodium channel protein type 1 subunit alpha (Rattus norvegicus) (UniProt P04774); test: NVS_IC_rNaCh_site2: NovaScreen (NVS) Ion Channel Assay for rat Sodium Channel, Site 2 (NaCh) (AID 2283322);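 also: hit means loss of radioligand binding signal relative to DMSO so AC50 marks displacement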
Summary of the method: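 Initial duplicate single-point testing at 25 uM, followed by concentration-response runs for actives. Binding of radioligand to rat forebrain membranes quantified after 1 h via filter-based radiodetection.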

[5] = target: human Peripheral-type Benzodiazepine Receptor (PBR), TSPO (gene 706) (UniProt P30536); test: NVS_MP_hPBR: NovaScreen (NVS) Membrane Protein Assay for human Peripheral-type Benzodiazepine Receptor (PBR) (AID 2283331);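 also: hits reduce radioligand binding relative to DMSO baseline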
Chain of human Peripheral-type Benzodiazepine Receptor (PBR), TSPO (gene 706) (P30536 whole entry, looked up): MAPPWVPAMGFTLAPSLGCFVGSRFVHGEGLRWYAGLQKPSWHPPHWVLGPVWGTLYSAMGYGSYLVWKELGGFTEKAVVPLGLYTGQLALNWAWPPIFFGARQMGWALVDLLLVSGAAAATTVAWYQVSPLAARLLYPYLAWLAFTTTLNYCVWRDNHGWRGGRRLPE
Summary of the method: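 Cell-free radioligand displacement, human colonic membranes, 1 h exposure. Filter radiodetection read-out. Single-concentration duplicates (25 uM), then concentration-response for actives; DMSO negative control.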

[6] = target: rat Thyrotropin Releasing Hormone Receptor (TRH), Trhr (gene 25570) (UniProt Q01717); test: NVS_GPCR_rTRH: NovaScreen (NVS) G Protein-Coupled Receptor Assay for rat Thyrotropin Releasing Hormone Receptor (TRH) (AID 2283329);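 also: hit means lower bound tracer signal versus DMSO baseline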
Chain of rat Thyrotropin Releasing Hormone Receptor (TRH), Trhr (gene 25570) (Q01717 whole entry, looked up): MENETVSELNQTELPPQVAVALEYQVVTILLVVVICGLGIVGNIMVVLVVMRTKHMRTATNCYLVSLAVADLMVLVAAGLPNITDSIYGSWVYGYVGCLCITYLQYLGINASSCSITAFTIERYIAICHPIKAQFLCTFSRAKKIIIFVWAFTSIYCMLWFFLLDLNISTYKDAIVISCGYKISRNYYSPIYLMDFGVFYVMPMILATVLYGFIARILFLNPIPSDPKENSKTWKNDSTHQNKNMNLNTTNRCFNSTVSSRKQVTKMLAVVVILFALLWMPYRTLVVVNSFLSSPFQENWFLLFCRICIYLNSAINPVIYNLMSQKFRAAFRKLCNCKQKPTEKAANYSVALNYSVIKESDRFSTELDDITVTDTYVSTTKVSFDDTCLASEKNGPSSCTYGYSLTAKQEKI
Summary of the method: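 Competitive radioligand binding on rat forebrain membrane preparations, with filtration and scintillation readout after 4 h. Primary testing in duplicate at 25 uM; actives confirmed in concentration-response. DMSO defined baseline.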

[7] = target: rat Opioid Receptor, Non-selective Sodium (Na+) Binding, Oprm1 (gene 25601) (UniProt P33535); test: NVS_GPCR_rOpiate_NonSelectiveNa: NovaScreen (NVS) G Protein-Coupled Receptor Assay for rat Opioid Receptor, Non-selective Sodium (Na+) Binding (AID 2283311)
Chain of rat Opioid Receptor, Non-selective Sodium (Na+) Binding, Oprm1 (gene 25601) (P33535 whole entry, looked up): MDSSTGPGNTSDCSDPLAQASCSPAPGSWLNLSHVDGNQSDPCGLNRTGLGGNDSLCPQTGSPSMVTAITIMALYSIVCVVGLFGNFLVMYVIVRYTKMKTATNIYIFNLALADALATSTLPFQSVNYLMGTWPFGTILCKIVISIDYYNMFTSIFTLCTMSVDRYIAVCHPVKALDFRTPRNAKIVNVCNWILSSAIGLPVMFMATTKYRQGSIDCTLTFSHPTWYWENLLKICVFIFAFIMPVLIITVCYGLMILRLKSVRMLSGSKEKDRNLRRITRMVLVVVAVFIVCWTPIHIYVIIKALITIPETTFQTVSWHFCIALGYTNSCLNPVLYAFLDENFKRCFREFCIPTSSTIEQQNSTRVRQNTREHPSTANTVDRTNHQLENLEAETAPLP
Summary of the method: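 Filtration radioligand binding on rat forebrain membrane preparations, read 1.5 h after dosing. Single-concentration 25 µM primary screen in duplicate, followed by singleton concentration series to 50 µM max for actives; DMSO baseline.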

[8] = target: rat Neonicotinoid receptor (NNR), Chrna7 (gene 25302) (UniProt Q05941); test: NVS_LGIC_rNNR_BungSens: NovaScreen (NVS) Ligand-Gated Ion Channel Assay for rat Neonicotinoid receptor (NNR) (AID 2283315)
Chain of rat Neonicotinoid receptor (NNR), Chrna7 (gene 25302) (Q05941 whole entry, looked up): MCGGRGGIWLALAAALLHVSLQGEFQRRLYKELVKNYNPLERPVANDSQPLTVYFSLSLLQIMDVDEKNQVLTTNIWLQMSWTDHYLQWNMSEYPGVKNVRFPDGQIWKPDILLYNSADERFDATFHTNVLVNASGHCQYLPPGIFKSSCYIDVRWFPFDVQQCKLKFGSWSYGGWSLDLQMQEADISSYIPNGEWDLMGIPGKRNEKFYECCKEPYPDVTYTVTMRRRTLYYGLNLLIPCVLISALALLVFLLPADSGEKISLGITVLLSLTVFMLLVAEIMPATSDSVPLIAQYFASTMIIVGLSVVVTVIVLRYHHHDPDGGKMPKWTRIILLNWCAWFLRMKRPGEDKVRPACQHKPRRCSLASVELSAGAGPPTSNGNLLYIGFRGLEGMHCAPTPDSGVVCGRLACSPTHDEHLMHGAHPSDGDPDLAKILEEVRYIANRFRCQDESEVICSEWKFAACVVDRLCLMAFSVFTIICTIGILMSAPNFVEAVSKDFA
Summary of the method: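 Rat cortical membrane preparation incubated 2.5 h with tritiated or iodinated radioligand and test chemical. Bound radioactivity was filtered and counted by scintillation, and displacement was analysed against DMSO.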

[9] = target: bovine Gamma-Aminobutyric Acid Type A Receptor BDZ, alpha 1 site (GABARa1), GABRA1 (gene 780973) (UniProt P08219); test: NVS_LGIC_bGABARa1: NovaScreen (NVS) Ligand-Gated Ion Channel Assay for bovine Gamma-Aminobutyric Acid Type A Receptor BDZ, alpha 1 site (GABARa1) (AID 2283321)
Chain of bovine Gamma-Aminobutyric Acid Type A Receptor BDZ, alpha 1 site (GABARa1), GABRA1 (gene 780973) (P08219 whole entry, looked up): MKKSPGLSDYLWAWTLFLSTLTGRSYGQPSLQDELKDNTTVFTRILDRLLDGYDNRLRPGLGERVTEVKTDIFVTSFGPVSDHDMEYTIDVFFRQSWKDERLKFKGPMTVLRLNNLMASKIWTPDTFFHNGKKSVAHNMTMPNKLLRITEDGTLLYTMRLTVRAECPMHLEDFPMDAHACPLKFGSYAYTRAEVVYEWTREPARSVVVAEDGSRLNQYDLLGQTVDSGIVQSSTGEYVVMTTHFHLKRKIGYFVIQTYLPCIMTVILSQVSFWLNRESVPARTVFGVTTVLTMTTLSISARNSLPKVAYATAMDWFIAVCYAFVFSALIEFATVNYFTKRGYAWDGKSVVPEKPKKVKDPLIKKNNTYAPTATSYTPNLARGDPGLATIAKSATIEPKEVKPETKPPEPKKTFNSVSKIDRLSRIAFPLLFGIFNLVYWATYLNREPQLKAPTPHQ
Summary of the method: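 Bovine cortex membrane preparation, benzodiazepine site on GABA-A alpha1; specific radioligand displacement read after 0.75 h by filtration and scintillation. Screen at 25 uM, then singleton titrations up to 50 uM; DMSO baseline.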

[10] = target: bovine Gamma-Aminobutyric Acid Type A Receptor BDZ, alpha 5 site (GABARa5), GABRA5 (gene 523515) (UniProt Q08E50); test: NVS_LGIC_bGABARa5: NovaScreen (NVS) Ligand-Gated Ion Channel Assay for bovine Gamma-Aminobutyric Acid Type A Receptor BDZ, alpha 5 site (GABARa5) (AID 2283323)
Summary of the method: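 Tested first in duplicate at a single 25 uM, with hits re-run in concentration series to a 50 uM maximum. Bovine hippocampal membranes; specific radioligand displacement measured by filter scintillation counting 1 hr post-dose.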

[11] = target: Voltage-dependent N-type calcium channel subunit alpha-1B (Rattus norvegicus) (UniProt Q02294); test: NVS_IC_rCaChN: NovaScreen (NVS) Ion Channel Assay for rat Calcium Channel, Type N (CaChN) (AID 2283317)
[12] = target: human Serotonin, 5-Hydroxytryptamine Receptor 3 (5HT3), HTR3A (gene 3359) (UniProt P46098); test: NVS_LGIC_h5HT3: NovaScreen (NVS) Ligand-Gated Ion Channel Assay for human Serotonin, 5-Hydroxytryptamine Receptor 3 (5HT3) (AID 2283325)
Summary of the method: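 Initially tested at 25 uM in duplicate, then up to 50 uM in concentration-response for actives, compounds competed with a radioligand for HEK293-derived human 5-HT3 receptor. Bound counts were measured by filtration and scintillation at 1 h; loss of signal versus DMSO.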

Adra2b (gene 24174) = Adra2b (gene 24174) (UniProt P19328); test: NVS_GPCR_rmAdra2B: NovaScreen (NVS) G Protein-Coupled Receptor Assay for hybird cells Adrenergic, Alpha 2B Receptor (Adra2B) (AID 2283306)
Summary of the method: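 Compounds screened first at 25 uM in duplicate, with actives followed up in concentration-response; specific radioligand displacement from hybrid neuroglioma/blastoma cell membrane preparations measured by filter scintillation counting after 1 h, normalized to DMSO.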

[13] = target: human Androgen Receptor (AR), AR (gene 367) (UniProt P10275); test: NVS_NR_hAR: NovaScreen (NVS) Nuclear Receptor Binding Assay for human Androgen Receptor (AR) (AID 2283332)
Summary of the method: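 LnCAP cell-free extract; radioligand displacement read by scintillation counting after 20 h. Primary screen single concentration 25 uM in duplicate, actives then run as concentration series; loss-of-signal fitted relative to DMSO baseline.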

[14] = target: rat Corticotropin Releasing Factor Receptor (CRF), Crhr1 (gene 58959) (UniProt P35353); test: NVS_GPCR_rCRF: NovaScreen (NVS) G Protein-Coupled Receptor Assay for rat Corticotropin Releasing Factor Receptor (CRF) (AID 2283300)
Summary of the method: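 Single-concentration (25 uM, duplicate) radioligand binding on rat cortical membrane preparations, counted by scintillation after 2 h. Activity scored as signal loss relative to DMSO negative control.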

[15] = target: rat Gamma-Aminobutyric Acid Type B Receptor (GABBR), Gabbr1 (gene 81657) (UniProt Q9Z0U4); test: NVS_GPCR_rGABBR: NovaScreen (NVS) G Protein-Coupled Receptor Assay for rat Gamma-Aminobutyric Acid Type B Receptor (GABBR) (AID 2283301)
Chain of rat Gamma-Aminobutyric Acid Type B Receptor (GABBR), Gabbr1 (gene 81657) (Q9Z0U4 whole entry, looked up): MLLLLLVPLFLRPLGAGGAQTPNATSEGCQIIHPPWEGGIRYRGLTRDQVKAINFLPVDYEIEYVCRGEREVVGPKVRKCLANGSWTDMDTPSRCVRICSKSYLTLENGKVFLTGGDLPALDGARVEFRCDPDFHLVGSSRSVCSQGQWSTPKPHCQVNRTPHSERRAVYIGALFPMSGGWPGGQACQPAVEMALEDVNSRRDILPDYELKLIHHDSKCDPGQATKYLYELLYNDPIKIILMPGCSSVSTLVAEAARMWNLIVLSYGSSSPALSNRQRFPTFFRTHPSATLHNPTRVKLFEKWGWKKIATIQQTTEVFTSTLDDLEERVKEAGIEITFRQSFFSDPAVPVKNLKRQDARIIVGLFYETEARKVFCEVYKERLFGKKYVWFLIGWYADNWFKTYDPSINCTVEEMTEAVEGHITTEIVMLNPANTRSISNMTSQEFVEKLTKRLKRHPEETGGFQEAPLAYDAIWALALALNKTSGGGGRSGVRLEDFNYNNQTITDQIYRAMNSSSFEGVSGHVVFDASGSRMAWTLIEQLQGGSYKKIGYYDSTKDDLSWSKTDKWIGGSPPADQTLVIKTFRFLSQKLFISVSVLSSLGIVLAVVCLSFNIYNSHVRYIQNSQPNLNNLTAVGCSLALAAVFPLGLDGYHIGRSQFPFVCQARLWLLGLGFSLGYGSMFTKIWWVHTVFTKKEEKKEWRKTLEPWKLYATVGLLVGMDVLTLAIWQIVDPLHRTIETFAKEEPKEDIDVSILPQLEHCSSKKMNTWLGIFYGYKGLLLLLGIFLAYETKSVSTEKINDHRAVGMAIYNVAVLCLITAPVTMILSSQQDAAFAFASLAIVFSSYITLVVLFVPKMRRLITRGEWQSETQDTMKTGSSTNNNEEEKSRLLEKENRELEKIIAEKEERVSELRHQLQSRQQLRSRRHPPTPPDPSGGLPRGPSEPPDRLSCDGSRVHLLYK
Summary of the method: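 Rat cortical membrane preparation, competitive radioligand binding for 1 h with filtration and scintillation readout. Actives from duplicate single-point 25 uM screening proceeded to concentration series with 50 uM top concentration.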

[16] = target: rat Glutamate, NMDA Agonist Site (GluNMDA), Grin1 (gene 24408) (UniProt P35439); test: NVS_LGIC_rGluNMDA_Agonist: NovaScreen (NVS) Ligand-Gated Ion Channel Assay for rat Glutamate, NMDA Agonist Site (GluNMDA) (AID 2283327)
Summary of the method: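 Radioligand displacement at the agonist site on rat forebrain membrane preparations, read by filter scintillation after 1 h. Chemicals were first run at 25 uM in duplicate; those passing threshold were titrated to a 50 uM maximum.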

[17] = target: rat Gamma-Aminobutyric Acid Type A Receptor, Non-Selective (GABAR-NonSelective), Gabra1 (gene 29705) (UniProt P62813); test: NVS_LGIC_rGABAR_NonSelective: NovaScreen (NVS) Ligand-Gated Ion Channel Assay for rat Gamma-Aminobutyric Acid Type A Receptor, Non-Selective (GABAR-NonSelective) (AID 2283326)
Chain of rat Gamma-Aminobutyric Acid Type A Receptor, Non-Selective (GABAR-NonSelective), Gabra1 (gene 29705) (P62813 whole entry, looked up): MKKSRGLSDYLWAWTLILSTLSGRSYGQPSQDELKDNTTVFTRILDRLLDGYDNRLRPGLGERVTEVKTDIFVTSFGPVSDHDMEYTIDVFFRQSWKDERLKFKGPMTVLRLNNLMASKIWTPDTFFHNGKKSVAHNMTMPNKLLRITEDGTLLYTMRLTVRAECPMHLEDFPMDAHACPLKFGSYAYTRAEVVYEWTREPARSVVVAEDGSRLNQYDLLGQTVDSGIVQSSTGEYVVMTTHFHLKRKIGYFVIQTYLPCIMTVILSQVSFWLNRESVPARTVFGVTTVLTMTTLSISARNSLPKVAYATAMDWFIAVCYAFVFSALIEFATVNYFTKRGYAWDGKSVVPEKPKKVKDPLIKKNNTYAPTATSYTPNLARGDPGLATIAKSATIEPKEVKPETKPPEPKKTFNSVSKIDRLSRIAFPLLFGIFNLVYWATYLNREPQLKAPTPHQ
Summary of the method: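 Compounds were first screened in duplicate at 25 uM, with actives run as singleton concentration series (max 50 uM). Binding of a radioligand to rat whole-brain GABA-A preparation was measured by filtration and scintillation counting after 1 h, DMSO baseline.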

[18] = target: human Constitutive Androstane Receptor (CAR), NR1I3 (gene 9970) (UniProt Q14994); test: NVS_NR_hCAR_Agonist: NovaScreen (NVS) Nuclear Receptor Binding Assay for human Constitutive Androstane Receptor Agonism (CAR) (AID 2283328)
Summary of the method: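 Actives from a 25 uM duplicate screen were retested in singleton concentration series to 50 uM max. Biochemical TR-FRET assay on extracted CAR protein measured 1 h post-dose, with signal increase over DMSO control.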

CC(C)Nc1ccc(Nc2ccccc2)cc1
AC50 [1]: 25 µM (active)

O=P1(N(CCCl)CCCl)NCCCO1 (centres undefined)
outcome [2]: inactive

CCCCN(CCCC)SN(C)C(=O)Oc1cccc2c1OC(C)(C)C2
outcome [3]: inactive

CCOP(=S)(OCC)SCS(=O)(=O)CC
outcome [4]: inactive | AC50 [5]: 25 µM (active)

Nc1ccc2ccccc2c1
AC50 [5]: 6.61 µM (active)

COC(N)=O
outcome [6]: inactive

CCOP(=S)(OCC)SCn1nnc2ccccc2c1=O
AC50 [5]: 11.2 µM (active)

C=CC(=O)OCC(CC)(COC(=O)C=C)COC(=O)C=C
AC50 [5]: 17.2 µM (active)

Nc1cc2c3c(c1)C(c1ccccc1)=N[C@@H](NC(=O)c1cccnc1)C(=O)N3CC2
outcome [7]: inactive | outcome [8]: inactive | outcome [9]: inactive | outcome [10]: inactive

Cc1cc(C)c(C(=O)P(=O)(c2ccccc2)c2ccccc2)c(C)c1
outcome [8]: inactive | outcome [4]: inactive | AC50 [5]: 3.55 µM (active)

CCCCC(CC)COP(=O)(Oc1ccccc1)Oc1ccccc1 (centres undefined)
outcome [1]: inactive | outcome [6]: inactive | AC50 [5]: 10.9 µM (active)

CCOP(=S)(Oc1ccc([N+](=O)[O-])cc1)c1ccccc1 (centres undefined)
outcome [5]: inactive

ClC1=C(Cl)C2(Cl)C3C(Cl)C(Cl)CC3C1(Cl)C2(Cl)Cl (centres undefined)
outcome [11]: inactive

Nc1ccc(Cl)cc1
outcome [12]: inactive

O=P(Oc1ccccc1)(Oc1ccccc1)Oc1ccccc1
outcome (Adra2b (gene 24174)): inactive | AC50 [5]: 2.61 µM (active)

O=C(CBr)OCc1ccccc1
outcome [6]: inactive

CCCCCCCc1ccc(O)cc1
outcome [6]: inactive | outcome [13]: inactive

CC(Cc1ccc(OCC(=O)O)cc1)NCC(O)c1csc(C(F)(F)F)n1 (centres undefined)
outcome [14]: inactive | outcome [15]: inactive | outcome [16]: inactive

CCC1(c2ccccc2)C(=O)N=C(O)NC1=O (centres undefined)
outcome [15]: inactive | outcome [9]: inactive | outcome [17]: inactive

c1ccc2c(c1)Nc1ccccc1S2
outcome [18]: inactive
